In test [1] the target is Glucocorticoid receptor (Homo sapiens) (UniProt P04150). The test is described as follows: ATG_GR_TRANS: Attagene TRANS-FACTORIAL HepG2 Assay for human Glucocorticoid Receptor (GR) (AID 2282978; active = hit-call score of the fitted dose curve at least 0.9, where 1 is the maximum;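 note: activators score as hits since higher reporter transcript over DMSO is fitted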). As to conditions: HepG2 Attagene TRANS GR reporter, mRNA transcription. In outline:
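In this trans-factorial format, exogenous NR-GAL4 chimeric proteins in transfected HepG2 cells regulate GAL4-UAS reporter transcription. After 24 h treatment, reporter mRNA induction relative to DMSO is read by RT-PCR and capillary electrophoresis.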

Test [2] addresses Bile acid receptor (Homo sapiens) (UniProt Q96RI1). The test can be described thus: ATG_FXR_TRANS: Attagene TRANS-FACTORIAL HepG2 Assay for Farnesoid X Receptor (FXR) (AID 2282979; active = hit-call score of the fitted dose curve at least 0.9, where 1 is the maximum;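 note: hits raise reporter mRNA above DMSO so AC50 marks FXR activation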). As to conditions: HepG2 Attagene TRANS FXR-GAL4 reporter transcription. In outline: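 HepG2 cells transiently transfected with reporter constructs in which a chimeric FXR-GAL4 protein drives a GAL4-UAS reporter; 24 h compound exposure. Reporter mRNA measured by RT-PCR, FAM labelling, HpaI digestion and capillary electrophoresis; gain-of-signal versus DMSO.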

The target in test [3] is Oxysterols receptor LXR-alpha (Homo sapiens) (UniProt Q13133). The test can be described thus: ATG_LXRa_TRANS: Attagene TRANS-FACTORIAL HepG2 Assay for human Liver X Receptor alpha (LXRa) (AID 2282980; active = hit-call score of the fitted dose curve at least 0.9, where 1 is the maximum). The settings on record: HepG2 Attagene TRANS reporter, LXRa transactivation. In outline: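 HepG2 cells were transiently transfected with multiplexed reporter units driven by chimeric LXRa–GAL4 fusion proteins, then dosed for 24 h. Reporter mRNA was quantified by RT-PCR, fluorescent labelling and capillary electrophoresis; gain of signal fitted against DMSO baseline.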
Sequence of Oxysterols receptor LXR-alpha (Homo sapiens) (Q13133 whole entry, looked up, the tested form may be a part): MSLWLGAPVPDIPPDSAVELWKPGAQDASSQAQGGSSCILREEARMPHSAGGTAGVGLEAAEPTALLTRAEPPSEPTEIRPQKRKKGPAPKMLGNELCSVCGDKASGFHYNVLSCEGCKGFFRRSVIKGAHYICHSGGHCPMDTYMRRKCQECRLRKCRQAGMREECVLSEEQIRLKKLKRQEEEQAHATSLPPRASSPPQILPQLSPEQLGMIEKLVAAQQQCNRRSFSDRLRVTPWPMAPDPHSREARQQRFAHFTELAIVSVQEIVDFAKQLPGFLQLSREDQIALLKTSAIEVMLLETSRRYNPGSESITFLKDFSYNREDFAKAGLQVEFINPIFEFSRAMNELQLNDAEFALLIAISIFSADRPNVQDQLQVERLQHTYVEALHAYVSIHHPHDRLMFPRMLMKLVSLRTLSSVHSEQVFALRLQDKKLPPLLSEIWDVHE

Test [4] concerns the target Hepatocyte nuclear factor 4-alpha (Homo sapiens) (UniProt P41235). The test can be described thus: ATG_HNF4a_TRANS: Attagene TRANS-FACTORIAL HepG2 Assay for human Hepatocyte Nuclear Factor 4 alpha (HNF4a) (AID 2282982; active = hit-call score of the fitted dose curve at least 0.9, where 1 is the maximum). As to conditions: HepG2 HNF4a transactivation reporter, mRNA readout. In outline: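 Cells used were human HepG2, transiently carrying GAL4-UAS reporter units read out against exogenous NR-GAL4 chimeras. Reporter transcript levels after 24 h dosing were quantified by fluorescent RT-PCR and capillary electrophoresis.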

Test [5] can be described thus: ATG_M_06_TRANS: Attagene TRANS-FACTORIAL HepG2 Assay for M06 Transcription Factor (Internal Marker) (AID 2282983; active = hit-call score of the fitted dose curve at least 0.9, where 1 is the maximum). The settings on record: HepG2 Attagene TRANS M06 internal marker reporter. In outline:
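HepG2 cells transiently transfected with multiplexed GAL4-UAS reporter transcription units; after 24 h compound exposure, reporter mRNA measured by RT-PCR, FAM-labelled primer extension, HpaI digestion and capillary electrophoresis. Gain-of-signal fitted versus DMSO baseline; background control readout.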

Test [6] is described as follows: ATG_M_32_TRANS: Attagene TRANS-FACTORIAL HepG2 Assay for M32 Transcription Factor (Internal Marker) (AID 2282984; active = hit-call score of the fitted dose curve at least 0.9, where 1 is the maximum). The settings on record: HepG2 Attagene TRANS M32 internal marker reporter. In outline: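 Human hepatoma HepG2, transient MRTU transfection, 24 h treatment. RNA → RT-PCR → fluorescent primer extension → HpaI digest (2 h, 37 C) → CE. Positive-direction fit vs DMSO.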

Test [7] concerns the target Nuclear receptor subfamily 4 group A member 2 (Homo sapiens) (UniProt P43354). The test can be described thus: ATG_NURR1_TRANS: Attagene TRANS-FACTORIAL HepG2 Assay for human Nuclear Receptor Related Protein 1 (NURR1) (AID 2282985; active = hit-call score of the fitted dose curve at least 0.9, where 1 is the maximum). As to conditions: HepG2 Attagene TRANS reporter, mRNA readout. In outline: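 After 24 h chemical dosing, total RNA from transiently transfected HepG2 cells was reverse-transcribed and reporter cDNA PCR-amplified, FAM-labelled and analysed by capillary electrophoresis. Activity fitted in positive direction, DMSO as negative control.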

In test [8] the target is Transcriptional activator Myb (Homo sapiens) (UniProt P10242). The test is described as follows: ATG_Myb_CIS: Attagene CIS-FACTORIAL HepG2 Assay for human Myeloblastosis (Myb) Proto-Oncogene Transcription Factor (AID 2282986). As to conditions: HepG2 Attagene CIS-FACTORIAL Myb reporter transcription; actives raise or lower the signal. In outline: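 Steps: transfect HepG2 with cis-regulated reporter units; dose with chemical for 24 h; isolate RNA, reverse-transcribe, PCR-amplify and FAM-label reporter sequences; digest with HpaI; resolve by capillary electrophoresis. Activity fitted in both directions relative to DMSO.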
Sequence of Transcriptional activator Myb (Homo sapiens) (P10242 whole entry, looked up): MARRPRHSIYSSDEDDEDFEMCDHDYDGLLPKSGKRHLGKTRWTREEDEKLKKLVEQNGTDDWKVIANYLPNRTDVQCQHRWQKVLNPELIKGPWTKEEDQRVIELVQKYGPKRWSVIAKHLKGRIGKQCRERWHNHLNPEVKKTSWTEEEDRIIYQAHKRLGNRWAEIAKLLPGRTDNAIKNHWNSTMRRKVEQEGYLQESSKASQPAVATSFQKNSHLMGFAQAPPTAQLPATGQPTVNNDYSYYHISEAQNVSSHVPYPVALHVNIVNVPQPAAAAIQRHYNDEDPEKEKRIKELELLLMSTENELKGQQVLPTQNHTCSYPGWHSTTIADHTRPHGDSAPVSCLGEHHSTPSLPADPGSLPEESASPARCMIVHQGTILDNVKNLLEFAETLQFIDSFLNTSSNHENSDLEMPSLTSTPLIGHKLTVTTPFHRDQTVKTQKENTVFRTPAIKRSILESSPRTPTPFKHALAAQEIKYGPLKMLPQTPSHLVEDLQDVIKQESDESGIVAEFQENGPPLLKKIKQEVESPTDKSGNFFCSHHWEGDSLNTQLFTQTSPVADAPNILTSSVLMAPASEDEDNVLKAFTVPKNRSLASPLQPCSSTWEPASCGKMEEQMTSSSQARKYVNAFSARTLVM

The target in test [9] is Nuclear respiratory factor 1 (Homo sapiens) (UniProt Q16656). The test is described as follows: ATG_NRF1_CIS: Attagene CIS-FACTORIAL HepG2 Assay for human Nuclear Respiratory Factor 1 (NRF1) Orphan Gene (AID 2282987). As to conditions: HepG2 NRF1 cis-element reporter, Attagene multiplex; actives raise or lower the signal. In outline: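 Fluorescence intensity of labelled reporter cDNA fragments, resolved by capillary electrophoresis, served as readout for NRF1 cis-element activity. Transiently transfected HepG2 cells were dosed for 24 hours; activity in either direction was fitted against DMSO negative control.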
Sequence of Nuclear respiratory factor 1 (Homo sapiens) (Q16656 whole entry, looked up, the tested form may be a part): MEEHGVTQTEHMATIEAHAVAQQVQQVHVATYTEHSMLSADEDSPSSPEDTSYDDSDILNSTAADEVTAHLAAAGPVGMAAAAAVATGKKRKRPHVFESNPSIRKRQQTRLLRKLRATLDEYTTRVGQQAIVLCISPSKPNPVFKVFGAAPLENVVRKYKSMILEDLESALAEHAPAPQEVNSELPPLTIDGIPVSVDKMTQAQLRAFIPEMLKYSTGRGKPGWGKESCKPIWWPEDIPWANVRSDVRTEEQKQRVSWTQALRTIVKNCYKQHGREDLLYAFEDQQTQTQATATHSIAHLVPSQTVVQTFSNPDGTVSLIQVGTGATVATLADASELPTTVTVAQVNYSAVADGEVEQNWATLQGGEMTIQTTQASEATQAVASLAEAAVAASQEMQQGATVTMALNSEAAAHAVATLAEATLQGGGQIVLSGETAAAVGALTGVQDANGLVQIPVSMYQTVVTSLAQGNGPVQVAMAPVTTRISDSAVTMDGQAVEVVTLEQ

Test [10] can be described thus: ATG_NFI_CIS: Attagene CIS-FACTORIAL HepG2 Assay for human Nuclear Factor I (NFI) (AID 2282989). The settings on record: HepG2 cis-regulatory reporter, NFI response element transcription; actives raise or lower the signal. In outline: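 Endogenous TF activity in HepG2 cells transiently transfected with cis-element-driven multiplexed reporter units, read 24 h after dosing. Reporter mRNA quantified by RT-PCR, 6-FAM labelling, HpaI digestion and capillary electrophoresis; bidirectional fit versus DMSO.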

Test [11] has as its target Myc proto-oncogene protein (Homo sapiens) (UniProt P01106). The test is described as follows: ATG_Myc_CIS: Attagene CIS-FACTORIAL HepG2 Assay for human Myelocytomatosis (Myc) Proto-Oncogene Transcription Factor (AID 2282990). The settings on record: HepG2, Attagene cis-reporter transcription factor activity; actives raise or lower the signal. In outline: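 HepG2 cells transiently transfected with multiple cis-promoter-driven reporter transcription units, so endogenous TF activity is read. After 24 h compound exposure, reporter mRNA was quantified by RT-PCR, 6-FAM labelling, HpaI digestion and capillary electrophoresis; bidirectional fit versus DMSO.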

Test [12] is described as follows: ATG_NF_kB_CIS: Attagene CIS-FACTORIAL HepG2 Assay for human Nuclear Factor Kappa B (NF-kB) (AID 2282991). As to conditions: HepG2 Attagene cis-factorial NF-kB reporter mRNA; actives raise or lower the signal. In outline:
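Endogenous transcription factor activity in HepG2 was captured via cis-regulated reporter constructs; after 24 h dosing, reporter mRNA was reverse-transcribed, amplified, fluorescently labelled and sized by capillary electrophoresis, with activity fitted bidirectionally relative to DMSO.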

A short description of test [13]: ATG_NRF2_ARE_CIS: Attagene CIS-FACTORIAL HepG2 Assay for human Nuclear Factor Erythroid 2 Related Factor 2 (NFR2) response to Antioxidant Response Elements (ARE) (AID 2282992). The settings on record: HepG2 Attagene ARE/NRF2 reporter, transcription factor activity; actives raise or lower the signal. In outline: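 HepG2 cells transiently transfected with multiplexed cis-element reporter constructs, 24 h after chemical dosing; reporter mRNA quantified by RT-PCR, fluorescent primer extension, HpaI digestion and capillary electrophoresis. Bidirectional fit relative to DMSO.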

Test [14] can be described thus: ATG_Oct_MLP_CIS: Attagene CIS-FACTORIAL HepG2 Assay for human Octamer-Binding Transcription Factor (Oct) (AID 2282993). As to conditions: HepG2 Attagene cis-factorial Oct reporter, mRNA; actives raise or lower the signal. In outline: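 HepG2 cells transiently transfected with cis-element-driven reporter transcription units (endogenous TF activity); 24 h compound exposure. Reporter mRNA quantified by RT-PCR, 6-FAM labelling, HpaI digestion and capillary electrophoresis; bidirectional fit versus DMSO baseline.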

The target of test [15] is Cellular tumor antigen p53 (Homo sapiens) (UniProt P04637). The test is described as follows: ATG_p53_CIS: Attagene CIS-FACTORIAL HepG2 Assay for human p53 Transcription Factor (AID 2282994). The settings on record: HepG2 p53 cis-element reporter, Attagene mRNA; actives raise or lower the signal. In outline:
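HepG2 cells transiently transfected with cis-regulated multiple reporter transcription units, dosed 24 h. Reporter mRNA measured by RT-PCR, 6-FAM primer extension, HpaI digestion and capillary electrophoresis; bidirectional fit relative to DMSO.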

A short description of test [16]: BSK_3C_uPAR: BioMAP Diversity Plus: 3C Assay for Urokinase-type plasminogen activator receptor (uPAR) Biomarker Activity (AID 2282998). As to conditions: BioMAP 3C HUVEC, uPAR biomarker ELISA; actives raise or lower the signal. In outline:
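Primary human umbilical vein endothelial cells, 3C system; surface uPAR measured by ELISA 24 h after dosing. Cytotoxicity via SRB total protein in parallel cultures; bidirectional fit against DMSO.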
(ELISA stands for enzyme-linked immunosorbent assay.)

The nature of test [17]: BSK_3C_VCAM1: BioMAP Diversity Plus: 3C Assay for Vascular cell adhesion molecule 1 (VCAM1) Biomarker Activity (AID 2282999). The settings on record: BioMAP 3C HUVEC, VCAM1 ELISA, cytokine-stimulated; actives raise or lower the signal. In outline:
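Human umbilical vein endothelial cells were dosed with compound for 24 h, after which cell-surface VCAM-1 was quantified by ELISA. Bidirectional curve fitting used DMSO as negative control and activity baseline.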

Test [18] in a line: BSK_3C_TissueFactor: BioMAP Diversity Plus: 3C Assay for Tissue Factor Biomarker Activity (AID 2282997). As to conditions: BioMAP 3C HUVEC, tissue factor biomarker readout; actives raise or lower the signal. In outline: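 Primary human umbilical vein endothelial cells in the 3C system were exposed to test chemical for 24 h, then Tissue Factor measured by ELISA. Activity was fitted bidirectionally against DMSO as negative control and baseline.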

Test [19] is described as follows: BSK_4H_Eotaxin3: BioMAP Diversity Plus: 4H Assay for Eotaxin 3 Biomarker Activity (AID 2283000).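 Note: CCL26 protein level quantified by ELISA in parallel with SRB cytotoxicity check.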 As to conditions: primary human endothelial cells (HUVEC); actives raise or lower the signal. In outline: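 HUVEC, 24 h post-dose, ELISA for Eotaxin-3/CCL26. Gain or loss of signal fitted bidirectionally vs DMSO baseline.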
In test [20] the target is Oxysterols receptor LXR-beta (Homo sapiens) (UniProt P55055). The test can be described thus: ATG_LXRb_TRANS: Attagene TRANS-FACTORIAL HepG2 Assay for human Liver X Receptor beta (LXRb) (AID 2282981; active = hit-call score of the fitted dose curve at least 0.9, where 1 is the maximum). The settings on record: HepG2 Attagene TRANS GAL4-LXRb reporter, mRNA. In outline: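 In this TRANS format, exogenous chimeric NR-Gal4 protein activity, not endogenous factors, drives reporter expression in transfected human HepG2 cells. Exposure lasted 24 h; reporter mRNA was read by fluorescent capillary electrophoresis.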

“And” between values parts separate entries of the source, which are not always exact repeats. Equal entries are not always repeated. Inconclusive results are not listed. The source holds several records for some structures; these can differ, active in one and inactive in another. The source made the active and inactive calls. Rule for the calls, unless noted: active = hit-call score of the fitted dose curve at least 0.9, where 1 is the maximum; inactive = score below 0.9.

Sequence of Cellular tumor antigen p53 (Homo sapiens) (P04637 whole entry, looked up): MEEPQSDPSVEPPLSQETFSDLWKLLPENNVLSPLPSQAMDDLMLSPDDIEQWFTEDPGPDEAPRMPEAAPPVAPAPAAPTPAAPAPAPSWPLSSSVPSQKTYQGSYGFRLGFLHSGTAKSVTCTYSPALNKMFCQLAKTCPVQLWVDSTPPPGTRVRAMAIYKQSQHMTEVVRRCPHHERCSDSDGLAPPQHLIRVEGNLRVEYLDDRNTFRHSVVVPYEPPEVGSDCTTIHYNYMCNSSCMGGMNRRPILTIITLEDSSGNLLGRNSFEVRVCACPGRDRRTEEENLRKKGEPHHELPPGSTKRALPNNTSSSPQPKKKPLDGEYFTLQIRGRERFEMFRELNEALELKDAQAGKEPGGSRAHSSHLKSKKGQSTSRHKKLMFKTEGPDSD
Sequence of Myc proto-oncogene protein (Homo sapiens) (P01106 whole entry, looked up): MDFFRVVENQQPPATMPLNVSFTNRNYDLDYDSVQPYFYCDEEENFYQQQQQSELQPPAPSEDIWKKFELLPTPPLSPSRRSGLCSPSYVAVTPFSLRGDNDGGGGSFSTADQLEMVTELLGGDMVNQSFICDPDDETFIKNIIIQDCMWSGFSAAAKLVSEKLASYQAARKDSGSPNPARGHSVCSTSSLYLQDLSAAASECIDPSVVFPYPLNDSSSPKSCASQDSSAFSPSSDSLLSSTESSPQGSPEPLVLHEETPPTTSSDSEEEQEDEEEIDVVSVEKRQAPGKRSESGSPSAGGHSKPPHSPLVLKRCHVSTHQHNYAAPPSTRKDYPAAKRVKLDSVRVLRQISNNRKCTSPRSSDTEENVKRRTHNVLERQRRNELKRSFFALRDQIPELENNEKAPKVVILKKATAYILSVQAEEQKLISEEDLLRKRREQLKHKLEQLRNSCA
Sequence of Bile acid receptor (Homo sapiens) (Q96RI1 whole entry, looked up, the tested form may be a part): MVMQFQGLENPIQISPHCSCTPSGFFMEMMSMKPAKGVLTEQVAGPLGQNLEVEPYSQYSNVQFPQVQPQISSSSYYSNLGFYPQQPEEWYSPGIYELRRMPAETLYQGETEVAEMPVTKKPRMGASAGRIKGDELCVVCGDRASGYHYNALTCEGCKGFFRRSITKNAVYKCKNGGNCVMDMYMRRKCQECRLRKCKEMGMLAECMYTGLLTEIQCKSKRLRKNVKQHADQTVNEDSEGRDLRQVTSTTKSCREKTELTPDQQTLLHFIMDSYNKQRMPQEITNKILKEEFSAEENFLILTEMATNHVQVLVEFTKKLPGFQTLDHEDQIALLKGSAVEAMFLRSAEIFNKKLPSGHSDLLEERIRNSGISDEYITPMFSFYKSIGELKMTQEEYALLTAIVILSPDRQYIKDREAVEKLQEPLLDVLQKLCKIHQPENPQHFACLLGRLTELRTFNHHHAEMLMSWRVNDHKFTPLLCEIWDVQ
Sequence of Glucocorticoid receptor (Homo sapiens) (P04150 whole entry, looked up, the tested form may be a part): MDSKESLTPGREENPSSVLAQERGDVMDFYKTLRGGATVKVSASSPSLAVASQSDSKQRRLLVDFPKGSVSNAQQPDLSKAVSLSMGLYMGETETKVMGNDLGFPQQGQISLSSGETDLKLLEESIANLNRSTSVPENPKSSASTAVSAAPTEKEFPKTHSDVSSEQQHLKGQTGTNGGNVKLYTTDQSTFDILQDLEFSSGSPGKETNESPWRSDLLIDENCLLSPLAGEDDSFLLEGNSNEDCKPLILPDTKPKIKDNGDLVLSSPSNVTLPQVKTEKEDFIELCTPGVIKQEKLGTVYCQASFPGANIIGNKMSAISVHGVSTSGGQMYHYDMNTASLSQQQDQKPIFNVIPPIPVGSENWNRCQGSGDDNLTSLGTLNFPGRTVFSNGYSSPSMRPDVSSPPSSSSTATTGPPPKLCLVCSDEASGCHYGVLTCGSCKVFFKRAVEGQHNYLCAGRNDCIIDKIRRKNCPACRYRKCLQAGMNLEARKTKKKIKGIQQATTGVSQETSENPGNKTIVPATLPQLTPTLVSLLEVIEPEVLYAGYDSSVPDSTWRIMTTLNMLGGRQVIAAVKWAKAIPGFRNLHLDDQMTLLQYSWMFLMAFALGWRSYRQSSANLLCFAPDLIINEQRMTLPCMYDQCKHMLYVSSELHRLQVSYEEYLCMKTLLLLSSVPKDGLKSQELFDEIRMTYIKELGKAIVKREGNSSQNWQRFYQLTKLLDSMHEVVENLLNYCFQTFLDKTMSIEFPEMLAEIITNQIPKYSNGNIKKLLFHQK
Sequence of Hepatocyte nuclear factor 4-alpha (Homo sapiens) (P41235 whole entry, looked up, the tested form may be a part): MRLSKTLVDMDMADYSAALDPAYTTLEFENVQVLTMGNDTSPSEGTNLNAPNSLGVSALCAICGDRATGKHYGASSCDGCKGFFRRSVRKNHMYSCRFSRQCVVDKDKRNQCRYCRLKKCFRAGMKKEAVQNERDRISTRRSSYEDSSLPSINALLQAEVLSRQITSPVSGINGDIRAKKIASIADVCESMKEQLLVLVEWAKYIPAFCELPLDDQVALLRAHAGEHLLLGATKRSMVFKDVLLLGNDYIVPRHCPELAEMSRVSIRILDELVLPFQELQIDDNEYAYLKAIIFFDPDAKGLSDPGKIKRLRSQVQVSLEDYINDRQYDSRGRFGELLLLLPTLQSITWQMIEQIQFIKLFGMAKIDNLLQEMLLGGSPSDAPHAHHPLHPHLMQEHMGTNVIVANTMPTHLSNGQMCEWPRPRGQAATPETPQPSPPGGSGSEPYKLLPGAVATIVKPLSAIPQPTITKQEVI
Sequence of Nuclear receptor subfamily 4 group A member 2 (Homo sapiens) (P43354 whole entry, looked up): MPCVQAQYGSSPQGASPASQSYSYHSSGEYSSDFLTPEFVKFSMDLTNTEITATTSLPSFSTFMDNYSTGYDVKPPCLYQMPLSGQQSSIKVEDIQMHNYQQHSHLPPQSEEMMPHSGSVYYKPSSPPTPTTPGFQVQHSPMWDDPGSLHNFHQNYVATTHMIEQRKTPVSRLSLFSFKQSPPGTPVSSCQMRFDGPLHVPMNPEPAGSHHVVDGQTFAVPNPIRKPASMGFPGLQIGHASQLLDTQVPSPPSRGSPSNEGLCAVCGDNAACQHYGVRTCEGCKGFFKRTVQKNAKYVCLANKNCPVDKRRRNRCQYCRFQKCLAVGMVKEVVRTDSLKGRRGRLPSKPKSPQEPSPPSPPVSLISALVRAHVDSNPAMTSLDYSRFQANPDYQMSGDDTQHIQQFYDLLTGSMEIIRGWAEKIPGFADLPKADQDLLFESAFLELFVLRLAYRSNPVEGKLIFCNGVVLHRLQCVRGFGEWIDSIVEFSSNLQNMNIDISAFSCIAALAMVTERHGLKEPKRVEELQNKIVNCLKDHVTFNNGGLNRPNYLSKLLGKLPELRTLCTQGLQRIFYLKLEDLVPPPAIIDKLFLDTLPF

Take `OCC(F)(F)OC(F)(F)C(F)(F)OC(F)(F)C(F)(F)OC(F)(F)F`: the molecule was called inactive in [1], in [2], in [3], in [4], in [5] and in test [6]. Also, the outcome in test [7], in test [8], in test [9], in [10], in [11] and in [12] was inactive. In addition, the molecule was classed as inactive in test [13], in test [14] and in test [15]. Further, the AC50 – broadly, the midpoint of the concentration-response curve, whichever way the signal moves – in test [15] is 76.8 µM (active); in test [16] it was 43.9 µM (active) and 46.4 µM (active); in test [17], 36.1 µM (active) and 50.3 µM (active).
With `Nc1ccc([N+](=O)[O-])cc1Cl`, the result in test [1], in test [2], in test [3], in test [4], in test [6] and in test [8] was inactive. In addition, the outcome in test [9], in test [10], in [11], in test [12], in [13] and in test [14] was inactive. Besides, the result in test [15], in test [18], in test [16], in test [17] and in test [19] was inactive.
As to `CC(O)C(F)(F)C(F)(F)F` (stereo not drawn), the result in test [1], in test [2], in test [3], in test [20], in [4] and in test [5] was inactive. Also, the result in test [6], in [7], in test [8], in test [9], in [10] and in test [11] was inactive. The result in [12], in test [13], in [14], in test [15], in test [16] and in test [17] was inactive.

For the origin of these results see PubChem BioAssay (EPA / NIEHS).
